# Most compounds without a hit are left out; they make up all but 2% or so of the library.
# PME-1 inh: PME-1 (human) inhibition; recombinant PME-1, FP-Rh probe fluorescence polarization; inhibition, % at 5.9 µM; Q9Y570; AID 2130; 320,000 compounds, 0.53% hits;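 active = inhibition above the campaign mean of all compounds plus 3 SD, cut at about 26% in these data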;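 note: competitive labeling of PME-1 active site by serine hydrolase directed probe; 0% = PME-1 with DMSO and 100% = wells lacking PME-1 enzyme; inhibitors block probe labeling so polarization falls and inhibition rises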
# Target sequence (Q9Y570 whole entry, looked up): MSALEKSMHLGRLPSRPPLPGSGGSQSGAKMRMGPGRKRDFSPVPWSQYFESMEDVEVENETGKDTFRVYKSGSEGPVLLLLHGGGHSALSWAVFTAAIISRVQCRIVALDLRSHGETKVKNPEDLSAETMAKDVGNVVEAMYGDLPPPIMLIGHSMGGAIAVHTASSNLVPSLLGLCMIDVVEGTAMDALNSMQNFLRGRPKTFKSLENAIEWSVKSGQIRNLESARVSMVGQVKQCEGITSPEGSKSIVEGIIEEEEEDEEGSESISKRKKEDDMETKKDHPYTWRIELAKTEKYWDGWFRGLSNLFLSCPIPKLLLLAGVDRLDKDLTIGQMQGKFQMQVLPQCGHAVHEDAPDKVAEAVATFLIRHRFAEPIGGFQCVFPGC
# Fam108B inh: blocks mouse Fam108B hydrolase in RBBP9 counter-screen. AID 1947. 300,000 compounds, 0.33% hits. inhibition, % at 9.51 µM. recombinant Fam108B, FP-Rh probe fluorescence polarization;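 active = inhibition above the screen mean inhibition plus 3 SD, computed separately per campaign, cut at about 18% in these data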;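 note: inhibitors lower polarization as less probe binds the enzyme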
# LYPLA2 inh: LYPLA2 (human) inhibition in PME1 counter-screen; O95372; recombinant LYPLA2, FP-Rh probe fluorescence polarization; inhibition, % at 5.9 µM; 320,000 compounds, 0.38% hits;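 active = inhibition above the screen-wide mean plus 3 SD, limit set per campaign, cut at about 26% in these data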;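 note: 0% = LYPLA2 with DMSO and 100% = wells lacking LYPLA2 enzyme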
# GSTO1 inh: blocks human GSTO1 in RBBP9 counter-screen; P78417; recombinant GSTO1, activity-based probe fluorescence polarization; inhibition, % at 5.96 µM; 300,000 compounds, 1.1% hits; AID 1974;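 active = inhibition above the campaign mean inhibition plus 3 SD, cut at about 35% in these data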;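 note: 0% = GSTO1-1 with DMSO and 100% = wells lacking GSTO1-1 enzyme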
# PREPL inhibitor: inhibits the human prolyl oligopeptidase-like enzyme. inhibition, % at 5.96 µM. 320,000 compounds, 0.68% hits. AID 2751. recombinant PREPL, fluorescence polarization activity-based probe. Q4J6C6; in the data active = inhibition above about 43%;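 note: 0% = enzyme with DMSO and 100% = wells lacking enzyme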
# LYPLA1 counter: blocks human lysophospholipase 1, a PME1 counter-screen; inhibition, % at 5.9 µM; recombinant LYPLA1, FP-Rh probe fluorescence polarization; AID 2174; 320,000 compounds, 0.16% hits; O75608;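 active = inhibition above the mean of all tested compounds plus 3 SD, set per campaign, cut at about 14% in these data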;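 note: inhibitors block serine hydrolase probe labeling of LYPLA1 so polarization falls; 0% = enzyme with DMSO and 100% = wells lacking LYPLA1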
# * hit, by the source's call; / = no result shown.
SMILES,PME-1 inh,Fam108B inh,LYPLA2 inh,GSTO1 inh,PREPL inhibitor,LYPLA1 counter
CC1CCCCC1NC(=O)COC(=O)c1ccc2ncsc2c1 (centres undefined),-0.8,/,5.0,/,-6.6,4.6
COCCN(C(=O)C1CC(=O)N(Cc2ccccc2)C1)c1nc(-c2ccc([N+](=O)[O-])cc2)cs1 (centres undefined),5.7,/,-6.2,/,15.8,-4.6
COc1cc([N+](=O)[O-])ccc1NC(=O)CSc1n[nH]c(C(C)C)n1,0.1,-4.4,2.1,-0.9,-7.3,-1.4
Cc1cccc(OC(C)C(=O)Nc2nccs2)c1 (centres undefined),0.4,2.5,-2.3,4.4,-2.3,-0.1
O=C(O)CC1S/C(=N/N=C/c2ccc(-c3ccc(Cl)c([N+](=O)[O-])c3)o2)NC1=O (centres undefined),2.3,11.3,5.5,36.6*,11.0,3.9
Cc1cccc(-n2c3nc(=O)[nH]c(=O)c-3cc3cc([N+](=O)[O-])ccc32)c1,30.8*,13.1,-1.2,-14.1,2.9,0.0
Cn1c(O)c(C2=c3ccccc3=NC2=O)[nH]c1=S,4.2,-0.1,13.6,-0.3,3.7,3.5
O=C1c2ccccc2C(=O)N1CSc1nnnn1-c1ccccc1,-2.1,0.5,3.6,37.1*,14.0,2.0
COC1=C(Nc2ccccc2)C(=O)c2ccccc2C1=O,15.8,5.6,2.7,48.6*,2.2,2.6
CC1CCN(C2=C(NS(=O)(=O)c3ccccc3)C(=O)c3ccccc3C2=O)CC1,3.1,1.7,11.5,35.4*,5.0,3.8
NS(=O)(=O)c1ccc2c(c1)C1C=CCC1C(C1CC=CCC1)N2 (centres undefined),18.1,14.5,0.4,36.5*,41.5,-10.3
O=S(=O)(NCC1CCN(Cc2ccccc2)CC1)c1ccccc1C(F)(F)F,2.1,-0.2,-1.0,4.0,11.7,-0.1
O=C1COc2ccc(-c3csc(NCCc4ccccc4)n3)cc2N1,11.0,0.1,-8.6,-4.0,50.6*,-4.8
Nc1c(C(=O)Nc2ccccc2)sc2nc(-c3ccco3)ccc12,55.5*,4.4,2.2,8.4,17.5,-10.6
CN(C)CCCNS(=O)(=O)c1ccc(N2CCN(Cc3ccc4c(c3)OCO4)CC2)c([N+](=O)[O-])c1,1.6,-0.5,-2.1,6.0,16.5,-1.8
Cc1ccc(C)c(Sc2ccc(S(=O)(=O)Nc3ccc(C(=O)O)cc3)cc2)c1,5.8,/,15.2,/,5.2,2.4
O=C(Nc1ccc(Cl)cc1)C1C2C=CC3(O2)C1C(=O)N(CCN1CCCCC1)C3C(=O)NC1CCCCC1 (centres undefined),-4.4,1.6,1.1,0.7,34.8,1.2
CCN1C(=O)[C@H]2[C@@H](c3ccc(-c4ccc5c(c4)OCO5)c(OC)c3)N[C@@](C)(C(=O)OC)[C@H]2C1=O,/,/,/,/,9.5,/
O=C(/C=C/c1ccc([N+](=O)[O-])s1)N1CCCCC1,12.1,2.0,-2.6,35.5*,11.4,-2.6
Cc1ccc(NC(=O)COC(=O)c2cccc3c2C(=O)c2ccccc2C3=O)c(C)c1,85.5*,5.3,-1.2,2.5,25.9,-2.5
O=C(c1cc([N+](=O)[O-])ccc1Cl)N1CCN(c2ccc(F)cc2)CC1,3.4,2.4,3.1,-0.8,45.0*,0.3
O=C(Nc1ccccc1Cl)Nc1ccccc1Cl,1.3,-1.4,5.7,2.5,-14.3,-0.2
Cc1cccc(Oc2coc3cc(OC(=O)c4cccs4)ccc3c2=O)c1,1.1,-5.6,16.0,4.4,33.5,3.3
O=C(Nc1ccc([N+](=O)[O-])cc1)Nc1nc(-c2ccc(Cl)s2)cs1,44.5*,11.4,-15.0,-8.9,4.7,-24.4
COc1cc(CC(=O)OCC(=O)NCc2ccco2)cc(OC)c1OC,/,/,/,/,1.9,/
CC1=CC(C)(C)Nc2ccc(OC(=O)CN3C(=O)c4cccc5cccc(c45)C3=O)cc21,7.1,5.8,7.3,36.6*,11.2,-1.7
O=C(O)c1ccc(N/N=C/c2ccc(-c3ccc(Br)cc3)o2)cc1,32.9*,13.2,7.1,17.7,34.5,3.3
O=c1[nH]c(/C=C/c2cccc([N+](=O)[O-])c2)c([N+](=O)[O-])c(=O)[nH]1,9.4,-4.0,4.3,29.3,-0.2,4.9
O=C(COC(=O)c1cccc2c1C(=O)c1ccccc1C2=O)NC1CCCCC1,40.8*,6.7,2.5,6.8,7.2,3.7
